# According to the supplement of paper PMC9950053:
# Structures can show the parent of a compound that is named as a salt.
# Tested on: Danio rerio larvae (5 dpf)
# Assay: excitability (activity period 17 minus period 16, 1-s interval sound) minus DMSO control (percentage points); higher = more acoustic excitability than DMSO larvae
# Conditions: 10 µM; exposure time: 3 h pre-incubation + 3 h imaging
# Experimental: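 Wild-type 5 dpf zebrafish larvae (n=48 per drug, 96-well plates, 28.5 °C) were exposed to Tocris FDA-approved library compounds at 10 µM (0.1% DMSO) for 3 h before and 3 h during imaging. Images were taken every 6 s during visual and acoustic stimuli, and larvae were tracked with Z-LaP Tracker. Each measure is the treated-group mean minus the DMSO control mean (n=844), in percentage points. This mapping covers compounds with 5-character plate codes.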
row,Structure (SMILES),excitability
1,COc1ccc(C(CN(C)C)C2(O)CCCCC2)cc1 (stereo unspecified) [Venlafaxine hydrochloride],8.91
